# Data published in ChEMBL document CHEMBL1157539, “Thousands of chemical starting points for antimalarial lead identification” (Nature, 2010).
# Tests used:
# Assay type in all cases: functional
# Plasmodium falciparum [1] = assay: GSK_TCMDC: Inhibition of Plasmodium falciparum 3D7 in whole red blood cells, using parasite LDH activity as an index of growth. Test compounds present at 2uM
# Plasmodium falciparum [2] = assay: GSK_TCMDC: Inhibition of Plasmodium falciparum Dd2 in whole red blood cells, using parasite LDH activity as an index of growth. Test compounds present at 2uM
# HepG2 = assay: GSK_TCMDC: Percent inhibition of human HepG2 cell line. Test compounds present at 10uM.
Compound,Inhibition (Plasmodium falciparum [1]),Inhibition (Plasmodium falciparum [2]),Inhibition (HepG2)
COc1ccc(CCN(C)CCOc2ccc(NC(=O)COc3ccc4sc5ccccc5c(=O)c4c3)cc2)cc1OC,100%,91%,99%
Cc1c(C(=O)C2CC2CN2CCC(N3CCCC3)CC2)sc2ccccc12 (stereo unspecified),94%,9%,16%
Cc1noc(C)c1-c1ccc2c(Nc3ccc(C#N)cc3)c(C(N)=O)cnc2c1,97%,73%,6%
O=C(NCc1ccc(C(=O)NC2CCCCC2)cc1)c1ccc(O)c(-c2ccc(Cl)c(Cl)c2)c1,93%,0%,5%
O=C(Nc1cccc(F)c1)N1CCC(CN2CCOC(c3ccccc3)(c3ccccc3)C2)CC1,96%,97%,12%
CC(C)C[C@H](NC(=O)OC(C)(C)C)C(=O)Nc1ccc(Cc2ccc(NC(=O)[C@H](CC(C)C)NC(=O)OC(C)(C)C)cc2)cc1,94%,88%,0%
O=C(N[C@@H](Cc1ccccc1)C(=O)NCCN1CCCC1)c1ccc(O)c(-c2ccc(Cl)c(Cl)c2)c1,95%,46%,8%
